# PubChem BioAssay AID504905 (The Scripps Research Institute Molecular Screening Center, 2011)
# The other results are listed elsewhere or left out. Active and inactive are the calls of the source. Cut-off read from the data, not from the text of the source: active = activation above about 17%; inactive = the rest.
# Molecular target: 5-hydroxytryptamine receptor 5A (Homo sapiens) (UniProt P47898)
# Test: HTR5A agonists in cells, counter-screen for OPRM1-OPRD1 heterodimer agonist project, cell-based, luminescence (AID 504905);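 note: 0% = vehicle-treated cells and 100% = reference agonist response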
# Settings: HTR5A agonist counterscreen, at 9.3 µM, hits give high values
# 5-hydroxytryptamine receptor 5A (Homo sapiens), sequence (P47898 whole entry, looked up): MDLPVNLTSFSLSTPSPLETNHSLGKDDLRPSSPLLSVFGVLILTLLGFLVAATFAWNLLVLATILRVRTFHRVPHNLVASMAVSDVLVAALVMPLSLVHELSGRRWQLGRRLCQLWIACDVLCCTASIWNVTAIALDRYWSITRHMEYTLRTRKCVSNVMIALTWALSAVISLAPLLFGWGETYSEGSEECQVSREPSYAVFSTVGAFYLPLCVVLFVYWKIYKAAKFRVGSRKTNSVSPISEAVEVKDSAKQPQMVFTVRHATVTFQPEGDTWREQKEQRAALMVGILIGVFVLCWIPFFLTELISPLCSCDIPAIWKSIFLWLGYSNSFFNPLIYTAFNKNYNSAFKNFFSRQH
row,Structure (SMILES),activation
1,COc1ccc(-n2nnnc2-c2nc3ccccc3s2)cc1,4.69% (inactive)
2,N#C/C(=C(/O)COC(=O)COc1ccc(Cl)cc1)c1nc2ccccc2[nH]1,9.3% (inactive)
3,CN(C)CCCN(C(=O)c1ccc(S(=O)(=O)N2CCCc3ccccc32)cc1)c1nc2ccc(F)cc2s1,7.49% (inactive)
4,Cc1ccc(-n2c(SCC(=O)NCCC3=CCCCC3)nc3n[nH]c(C)c3c2=N)cc1Cl,1.57% (inactive)
5,COC(=O)c1ccc(C23CC4(C2)[C@H](CN(Cc2cccnc2)[C@@H]4c2ccccc2)C3c2ccc(Cl)nc2)cc1 (stereo not given in full),5.91% (inactive)
